Reference: PubChem BioAssay AID1159580 (chemical genetic matrix, 2015)
Hit rate of the full screen: of about 5,500 compounds, about 2,000 (36%) were called active. Another 18% or so got no clear call; they are omitted. Rule as the data show it: active = normalized growth mostly below about 0.91 (no sharp cut-off); inconclusive = no clear call, values can overlap the other calls; inactive = mostly above about 0.92. The list shows a part of the results.

Experiment: chemical genetic growth profiling, strain panel (AID 1159580);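 also: tested at 20 µM; growth read once vehicle control cultures reached saturation at 30 °C; 1 = growth at the plate median or of vehicle wells; lower values mean less growth of the strain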
Conditions: S. cerevisiae deletion strains, growth OD
[1] = locus YAR019C, strain CDC15, active compounds read low
[2] = locus YBL105C, strain PKC1, active compounds read low
[3] = locus YBR135W, strain CKS1, active compounds read low
[4] = locus YBR136W, strain MEC1, active compounds read low
[5] = locus YBR160W, strain CDC28, active compounds read low
[6] = locus YDL017W, strain CDC7, active compounds read low
[7] = locus YDL028C, strain MPS1, active compounds read low
[8] = locus YDL101C, strain DUN1, active compounds read low
[9] = locus YDL108W, strain KIN28, active compounds read low
[10] = locus YDL132W, strain cdc53, active compounds read low
[11] = locus YDL214C, strain PRR2, active compounds read low
[12] = locus YDR052C, strain DBF4, active compounds read low
[13] = locus YDR054C, strain cdc34, active compounds read low
[14] = locus YDR226W, strain ADK1, active compounds read low
[15] = locus YDR477W, strain SNF1, active compounds read low
[16] = locus YER123W, strain YCK3, active compounds read low
[17] = locus YER133W, strain GLC7, active compounds read low
[18] = locus YFL009W, strain cdc4, active compounds read low
[19] = locus YFL029C, strain CAK1, active compounds read low
[20] = locus YFR003C, strain YPI1, active compounds read low
[21] = locus YFR019W, strain FAB1, active compounds read low
[22] = locus YFR028C, strain CDC14, active compounds read low
[23] = locus YGR040W, strain KSS1, active compounds read low
[24] = locus YGR052W, strain FMP48, active compounds read low
[25] = locus YGR092W, strain DBF2, active compounds read low
[26] = locus YHR030C, strain SLT2, active compounds read low
[27] = locus YHR079C, strain IRE1, active compounds read low
[28] = locus YHR082C, strain KSP1, active compounds read low
[29] = locus YHR205W, strain SCH9, active compounds read low
[30] = locus YIL147C, strain SLN1, active compounds read low
[31] = locus YJL095W, strain BCK1, active compounds read low
[32] = locus YJL128C, strain PBS2, active compounds read low
[33] = locus YJL157C, strain FAR1, active compounds read low
[34] = locus YJR016C, strain ILV3, active compounds read low
[35] = locus YJR066W, strain TOR1 (second series), active compounds read low
[36] = locus YJR066W, strain TOR1, active compounds read low
[37] = locus YKL048C, strain ELM1, active compounds read low
[38] = locus YKL067W, strain YNK1, active compounds read low
[39] = locus YKL101W, strain HSL1, active compounds read low
[40] = locus YKL193C, strain SDS22, active compounds read low
[41] = locus YKL203C, strain TOR2, active compounds read low
[42] = locus YLR113W, strain HOG1, active compounds read low
[43] = locus YLR133W, strain CKI1, active compounds read low
[44] = locus YLR403W, strain SFP1, active compounds read low
[45] = locus YML070W, strain DAK1, active compounds read low
[46] = locus YMR001C, strain CDC5, active compounds read low
[47] = locus YMR205C, strain PFK2 (second series), active compounds read low
[48] = locus YMR277W, strain FCP1, active compounds read low
[49] = locus YNL006W, strain LST8, active compounds read low
[50] = locus YNL020C, strain ARK1, active compounds read low
[51] = locus YNL161W, strain CBK1, active compounds read low
[52] = locus YNL183C, strain NPR1, active compounds read low
[53] = locus YNL207W, strain RIO2, active compounds read low
[54] = locus YNL222W, strain SSU72, active compounds read low
[55] = locus YNL307C, strain MCK1 (second series), active compounds read low
[56] = locus YOL078W, strain AVO1, active compounds read low
[57] = locus YOL136C, strain PFK27, active compounds read low
[58] = locus YOR061W, strain CKA2, active compounds read low
[59] = locus YOR119C, strain RIO1, active compounds read low
[60] = locus YOR231W, strain MKK1, active compounds read low
[61] = locus YOR329C, strain SCD5, active compounds read low
[62] = locus YPL031C, strain PHO85, active compounds read low
[63] = locus YPL153C, strain RAD53, active compounds read low
[64] = locus YPL204W, strain HRR25, active compounds read low
[65] = locus YPL209C, strain IPL1, active compounds read low
[66] = locus YPL256C, strain CLN2, active compounds read low
[67] = locus YPR025C, strain CCL1, active compounds read low
[68] = locus YPR106W, strain ISR1, active compounds read low
[69] = locus YPR111W, strain DBF20, active compounds read low
[70] = strain NNK1, active compounds read low
[71] = strain TSCII, active compounds read low

Measured: normalized growth

Cn1nccc1-c1cc(Cl)cc(Cl)c1O
inactive: [1] 0.955 | [2] 0.959 | [3] 0.963 | [4] 0.959 | [5] 0.969 | [6] 0.962 | [7] 0.964 | [8] 0.964 | [9] 0.967 | [10] 0.966 | [11] 0.799 | [12] 0.971 | [13] 0.969 | [14] 0.981 | [15] 0.731 | [16] 0.739 | [18] 0.982 | [19] 0.952 | [20] 0.961 | [21] 0.869 | [22] 0.975 | [23] 0.745 | [24] 0.742 | [25] 0.722 | [27] 0.698 | [28] 0.748 | [29] 0.787 | [30] 0.96 | [31] 0.676 | [32] 0.917 | [33] 0.749 | [34] 0.962 | [35] 0.673 | [36] 0.686 | [37] 0.908 | [38] 0.817 | [39] 0.835 | [40] 0.934 | [41] 0.798 | [43] 0.825 | [44] 0.678 | [45] 0.719 | [46] 0.947 | [47] 0.795 | [48] 0.934 | [49] 0.968 | [50] 0.819 | [51] 0.956 | [52] 0.757 | [53] 0.948 | [54] 0.964 | [55] 0.798 | [56] 0.95 | [57] 0.773 | [58] 0.744 | [59] 0.798 | [60] 0.795 | [61] 0.963 | [62] 0.704 | [63] 0.718 | [64] 0.685 | [65] 0.965 | [67] 0.961 | [68] 0.948 | [69] 0.952 | [70] 0.96 | [71] 0.947
active: [17] 0.687 | [26] 0.617 | [42] 0.571 | [66] 0.718

O=S(=O)(NCc1ccc(C(F)(F)F)cc1)c1cc(Br)c(Br)s1
inactive: [1] 0.987 | [2] 0.969 | [3] 0.971 | [4] 0.985 | [5] 0.966 | [6] 0.967 | [7] 0.984 | [8] 0.975 | [9] 0.974 | [10] 0.973 | [11] 0.786 | [12] 0.979 | [13] 0.973 | [14] 0.984 | [15] 0.856 | [16] 0.747 | [17] 0.794 | [18] 0.979 | [19] 0.982 | [20] 0.974 | [21] 0.845 | [22] 0.967 | [23] 0.818 | [24] 0.729 | [25] 0.801 | [27] 0.813 | [29] 0.618 | [30] 0.98 | [31] 0.741 | [32] 0.924 | [33] 0.872 | [34] 0.98 | [35] 0.794 | [36] 0.689 | [38] 0.835 | [40] 0.967 | [41] 0.851 | [43] 0.839 | [44] 0.808 | [45] 0.797 | [46] 0.964 | [47] 0.831 | [48] 0.965 | [49] 0.98 | [50] 0.838 | [51] 0.969 | [52] 0.659 | [53] 0.977 | [54] 0.967 | [55] 0.846 | [56] 0.969 | [57] 0.811 | [58] 0.848 | [59] 0.772 | [60] 0.792 | [61] 0.969 | [62] 0.774 | [63] 0.716 | [64] 0.795 | [65] 0.973 | [67] 0.965 | [68] 0.97 | [69] 0.982 | [70] 0.968 | [71] 0.97
active: [26] 0.645 | [28] 0.607 | [37] 0.791 | [39] 0.714 | [42] 0.721 | [66] 0.728

O=S(=O)(NCc1ccc(C(F)(F)F)cc1)c1cccc(C(F)(F)F)c1
inactive: [1] 0.985 | [2] 0.986 | [3] 0.982 | [4] 0.985 | [5] 0.988 | [6] 0.989 | [7] 0.98 | [8] 0.987 | [9] 0.983 | [10] 0.973 | [11] 0.945 | [12] 0.987 | [13] 0.985 | [14] 0.99 | [15] 0.956 | [16] 0.908 | [17] 0.948 | [18] 0.974 | [19] 0.977 | [20] 0.983 | [21] 0.981 | [22] 0.983 | [23] 0.958 | [24] 0.97 | [25] 0.942 | [26] 0.883 | [27] 0.886 | [28] 1.04 | [29] 0.943 | [30] 0.984 | [31] 0.869 | [32] 0.917 | [33] 0.954 | [34] 0.984 | [35] 0.922 | [36] 1.02 | [37] 0.976 | [38] 0.96 | [39] 0.936 | [40] 0.983 | [41] 1.01 | [43] 0.976 | [44] 0.971 | [45] 0.921 | [46] 0.987 | [47] 0.948 | [48] 0.984 | [49] 0.98 | [50] 0.964 | [51] 0.985 | [52] 1.04 | [53] 0.987 | [54] 0.983 | [55] 0.954 | [56] 0.987 | [57] 0.916 | [58] 0.987 | [59] 1.02 | [60] 0.952 | [61] 0.987 | [62] 0.95 | [63] 0.937 | [64] 0.918 | [65] 0.986 | [66] 0.885 | [67] 0.981 | [68] 0.979 | [69] 0.97 | [70] 0.984 | [71] 0.995
active: [42] 0.802
